This note sets out measurements from PubChem BioAssay.

Active and inactive are the calls of the source.

A short description of experiment [1]: binders of probe aFSTL3 on microarray, primary screen, stem cell growth factor project, biochemical, small-molecule microarray, fluorescence 635/667 (AID 1064).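 Also: measures binding of the biotinylated anti-FSTL3 antibody to printed compounds.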 To be noted: higher = more signal.
The nature of experiment [2]: binders from COS7 lysate, DM2A8 probe, primary screen, torsin A project, cell lysate, small-molecule microarray, fluorescence 635/667 (AID 1065). To be noted: higher = more signal, COS7 lysate expressing mutant human TOR1A.
Experiment [3] can be described thus: binders of probe aFGF2 on microarray, primary screen, stem cell growth factor project, biochemical, small-molecule microarray, fluorescence 635/667 (AID 1067).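 Also: measures binding of biotinylated aFGF2 protein to printed compounds on slides; z-score merges feature fluorescence and signal-to-noise across triplicate slides.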 To be noted: higher = more signal.
Experiment [4] can be described thus: binders of probe aFGF10 on microarray, primary screen, stem cell growth factor project, biochemical, small-molecule microarray, fluorescence 635/667 (AID 1071).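 Also: score merges 667 nm spot intensity and signal to noise from triplicate slides.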 To be noted: higher = more signal.
Experiment [5] has as its target Neurogenic locus notch homolog protein 2 (Homo sapiens) (UniProt Q04721). Nature of the experiment: Notch2 binders on small-molecule microarrays, primary screen, biochemical, small-molecule microarray, 635 nm fluorescence, stem cell growth factors (AID 1073). To be noted: Notch2 binding, higher = more signal.
The target in experiment [6] is Pro-neuregulin-1, membrane-bound isoform (Homo sapiens) (UniProt Q02297). As to the kind of experiment: NRG1 binders on small-molecule microarrays, primary screen, psychiatric disease protein project, biochemical, small-molecule microarray, fluorescence 635/667 (AID 1075).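 Also: score combines 667 nm spot fluorescence with signal to noise.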 As to conditions: NRG1 binding, 635 nm fluorescence, higher = more signal.
Experiment [7] has as its system Neuregulin-1 EGF-like domain. As to the kind of experiment: binders of neuregulin-1 EGF-like domain, primary screen, biochemical, small-molecule microarray, 635 nm fluorescence (AID 1081).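 Also: binding of the protein to compounds printed on small-molecule microarray slides.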 As to conditions: small-molecule microarray binding, higher = more signal.
The nature of experiment [8]: FRG1 promoter luciferase signal modulators, primary screen, FRG1 inhibition for FSHD, cell-based, C2C12 myotubes, firefly/Renilla luciferase, luminescence (AID 1084). To be noted: higher = more signal, called active from +8 up or from −8 down.
The nature of experiment [9]: binders of probe aFST on microarray, primary screen, stem cell growth factor project, biochemical, small-molecule microarray, fluorescence 635/667 (AID 1086).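 Also: score merges 667 nm fluorescence with signal-to-noise of each printed compound spot.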 To be noted: higher = more signal.
A short description of experiment [10]: binders of probe aHhip on microarray, primary screen, stem cell growth factor project, biochemical, small-molecule microarray, fluorescence 635/667 (AID 1087).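 Also: score merges spot fluorescence at 667nm with spot signal to noise ratio.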 To be noted: higher = more signal.
The subject of experiment [11] is PRMT1 (protein arginine N-methyltransferase 1). As to the kind of experiment: PRMT1 binders on small-molecule microarrays, primary screen, biochemical, small-molecule microarray, 635 nm fluorescence (AID 1088).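 Also: binding of Prmt1 protein to compounds spotted on small-molecule microarray slides.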 As to conditions: small-molecule microarray binding, higher = more signal.
Experiment [12] is described as follows: yeast growth modulation, basal conditions, primary screen, YJM789 clinical isolate, OD600, 24 h (AID 1089).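 Also: growth of clinical yeast isolate S. cerevisiae YJM 789 seeded 1000 cells per well; test concentration not given here.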 To be noted: S. cerevisiae YJM789 growth, higher = more signal, called active from +8 up or from −8 down.
The nature of experiment [13]: fission yeast growth modulation, primary screen, strain 972, OD600, 24 h, no modulator (AID 1090).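 Also: basal condition with compound alone and no growth modifier present; test concentration not given here.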 To be noted: S. pombe 972 growth, higher = more signal, called active from +8 up or from −8 down.
A short description of experiment [14]: S. cerevisiae growth modulation with rapamycin, primary screen, strain BY4716, OD600, 96 h (AID 1091). Also: test concentration not given here. To be noted: higher = more signal, called active from +8 up or from −8 down.
Experiment [15] concerns the target Torsin-1A-interacting protein 2 (Homo sapiens) (UniProt Q8NFQ8). Nature of the experiment: LULL1 binders on small-molecule microarray, primary screen, cell lysate, human LULL1 lysate, 635/667 nm fluorescence (AID 1092).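 Also: probe is lysate of COS7 cells overexpressing human LULL1; score merges per-feature 667 nm fluorescence with signal-to-noise.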 As to conditions: hLULL1 lysate binding, 635 nm fluorescence, higher = more signal.
Experiment [16] can be described thus: E. coli growth modulation, two-sided OD650, primary screen, E. coli filamentation project, strain DRC41, 24 h (AID 1093).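 Also: MC1000 strain lacking acrAB efflux and sulA so SOS filamentation is blocked; test concentration not given here.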 To be noted: OD650, 24 h, higher = more signal, called active from +8 up or from −8 down.
A short description of experiment [17]: small-molecule microarray binders of probe aLefty2, primary screen, biochemical, biotinylated probe, 635/667 nm fluorescence (AID 1094).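 Also: score merges spot fluorescence near 667 nm with spot signal-to-noise ratio.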 To be noted: higher = more signal.
The test system of experiment [18] is Noggin (protein binding on small-molecule microarray). Nature of the experiment: Noggin binders on small-molecule microarray, primary screen, biochemical, 635/667 nm fluorescence (AID 1095).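 Also: score merges 667 nm feature fluorescence with signal to noise over triplicate slides.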 As to conditions: 635 nm fluorescence, higher = more signal.
For experiment [19], the target named is Neurogenic locus notch homolog protein 3 (Homo sapiens) (UniProt Q9UM47). As to the kind of experiment: NOTCH3 binders on small-molecule microarray, primary screen, biochemical, 635/667 nm fluorescence (AID 1096). To be noted: NOTCH3 binding, 635 nm fluorescence, higher = more signal.
Experiment [20] can be described thus: small-molecule microarray binders of probe aEGFR, primary screen, biochemical, biotinylated probe, 635/667 nm fluorescence (AID 1097).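 Also: probe is a biotinylated anti-EGFR antibody binding compounds printed on slides; score combines fluorescence near 667 nm and signal to noise of each spot.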 To be noted: higher = more signal.

Chain of Pro-neuregulin-1, membrane-bound isoform (Homo sapiens) (Q02297 whole entry, looked up, the tested form may be a part, canonical isoform): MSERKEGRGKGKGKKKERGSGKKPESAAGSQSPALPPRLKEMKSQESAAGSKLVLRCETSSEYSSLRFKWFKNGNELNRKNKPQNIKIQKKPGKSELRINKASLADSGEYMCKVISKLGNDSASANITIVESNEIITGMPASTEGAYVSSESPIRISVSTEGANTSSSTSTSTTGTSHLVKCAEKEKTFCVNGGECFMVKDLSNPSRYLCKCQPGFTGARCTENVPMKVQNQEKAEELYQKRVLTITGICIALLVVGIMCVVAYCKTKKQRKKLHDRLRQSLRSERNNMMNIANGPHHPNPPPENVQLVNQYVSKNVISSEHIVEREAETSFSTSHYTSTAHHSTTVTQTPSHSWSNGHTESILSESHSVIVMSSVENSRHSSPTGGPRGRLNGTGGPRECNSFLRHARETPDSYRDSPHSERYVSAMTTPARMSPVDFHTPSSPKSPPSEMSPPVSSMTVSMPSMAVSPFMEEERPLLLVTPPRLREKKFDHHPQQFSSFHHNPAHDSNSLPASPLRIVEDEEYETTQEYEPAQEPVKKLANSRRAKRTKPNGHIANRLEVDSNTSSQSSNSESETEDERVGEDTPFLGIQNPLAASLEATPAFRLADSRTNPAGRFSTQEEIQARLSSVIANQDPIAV
Chain of Neurogenic locus notch homolog protein 2 (Homo sapiens) (Q04721 whole entry, looked up, canonical isoform): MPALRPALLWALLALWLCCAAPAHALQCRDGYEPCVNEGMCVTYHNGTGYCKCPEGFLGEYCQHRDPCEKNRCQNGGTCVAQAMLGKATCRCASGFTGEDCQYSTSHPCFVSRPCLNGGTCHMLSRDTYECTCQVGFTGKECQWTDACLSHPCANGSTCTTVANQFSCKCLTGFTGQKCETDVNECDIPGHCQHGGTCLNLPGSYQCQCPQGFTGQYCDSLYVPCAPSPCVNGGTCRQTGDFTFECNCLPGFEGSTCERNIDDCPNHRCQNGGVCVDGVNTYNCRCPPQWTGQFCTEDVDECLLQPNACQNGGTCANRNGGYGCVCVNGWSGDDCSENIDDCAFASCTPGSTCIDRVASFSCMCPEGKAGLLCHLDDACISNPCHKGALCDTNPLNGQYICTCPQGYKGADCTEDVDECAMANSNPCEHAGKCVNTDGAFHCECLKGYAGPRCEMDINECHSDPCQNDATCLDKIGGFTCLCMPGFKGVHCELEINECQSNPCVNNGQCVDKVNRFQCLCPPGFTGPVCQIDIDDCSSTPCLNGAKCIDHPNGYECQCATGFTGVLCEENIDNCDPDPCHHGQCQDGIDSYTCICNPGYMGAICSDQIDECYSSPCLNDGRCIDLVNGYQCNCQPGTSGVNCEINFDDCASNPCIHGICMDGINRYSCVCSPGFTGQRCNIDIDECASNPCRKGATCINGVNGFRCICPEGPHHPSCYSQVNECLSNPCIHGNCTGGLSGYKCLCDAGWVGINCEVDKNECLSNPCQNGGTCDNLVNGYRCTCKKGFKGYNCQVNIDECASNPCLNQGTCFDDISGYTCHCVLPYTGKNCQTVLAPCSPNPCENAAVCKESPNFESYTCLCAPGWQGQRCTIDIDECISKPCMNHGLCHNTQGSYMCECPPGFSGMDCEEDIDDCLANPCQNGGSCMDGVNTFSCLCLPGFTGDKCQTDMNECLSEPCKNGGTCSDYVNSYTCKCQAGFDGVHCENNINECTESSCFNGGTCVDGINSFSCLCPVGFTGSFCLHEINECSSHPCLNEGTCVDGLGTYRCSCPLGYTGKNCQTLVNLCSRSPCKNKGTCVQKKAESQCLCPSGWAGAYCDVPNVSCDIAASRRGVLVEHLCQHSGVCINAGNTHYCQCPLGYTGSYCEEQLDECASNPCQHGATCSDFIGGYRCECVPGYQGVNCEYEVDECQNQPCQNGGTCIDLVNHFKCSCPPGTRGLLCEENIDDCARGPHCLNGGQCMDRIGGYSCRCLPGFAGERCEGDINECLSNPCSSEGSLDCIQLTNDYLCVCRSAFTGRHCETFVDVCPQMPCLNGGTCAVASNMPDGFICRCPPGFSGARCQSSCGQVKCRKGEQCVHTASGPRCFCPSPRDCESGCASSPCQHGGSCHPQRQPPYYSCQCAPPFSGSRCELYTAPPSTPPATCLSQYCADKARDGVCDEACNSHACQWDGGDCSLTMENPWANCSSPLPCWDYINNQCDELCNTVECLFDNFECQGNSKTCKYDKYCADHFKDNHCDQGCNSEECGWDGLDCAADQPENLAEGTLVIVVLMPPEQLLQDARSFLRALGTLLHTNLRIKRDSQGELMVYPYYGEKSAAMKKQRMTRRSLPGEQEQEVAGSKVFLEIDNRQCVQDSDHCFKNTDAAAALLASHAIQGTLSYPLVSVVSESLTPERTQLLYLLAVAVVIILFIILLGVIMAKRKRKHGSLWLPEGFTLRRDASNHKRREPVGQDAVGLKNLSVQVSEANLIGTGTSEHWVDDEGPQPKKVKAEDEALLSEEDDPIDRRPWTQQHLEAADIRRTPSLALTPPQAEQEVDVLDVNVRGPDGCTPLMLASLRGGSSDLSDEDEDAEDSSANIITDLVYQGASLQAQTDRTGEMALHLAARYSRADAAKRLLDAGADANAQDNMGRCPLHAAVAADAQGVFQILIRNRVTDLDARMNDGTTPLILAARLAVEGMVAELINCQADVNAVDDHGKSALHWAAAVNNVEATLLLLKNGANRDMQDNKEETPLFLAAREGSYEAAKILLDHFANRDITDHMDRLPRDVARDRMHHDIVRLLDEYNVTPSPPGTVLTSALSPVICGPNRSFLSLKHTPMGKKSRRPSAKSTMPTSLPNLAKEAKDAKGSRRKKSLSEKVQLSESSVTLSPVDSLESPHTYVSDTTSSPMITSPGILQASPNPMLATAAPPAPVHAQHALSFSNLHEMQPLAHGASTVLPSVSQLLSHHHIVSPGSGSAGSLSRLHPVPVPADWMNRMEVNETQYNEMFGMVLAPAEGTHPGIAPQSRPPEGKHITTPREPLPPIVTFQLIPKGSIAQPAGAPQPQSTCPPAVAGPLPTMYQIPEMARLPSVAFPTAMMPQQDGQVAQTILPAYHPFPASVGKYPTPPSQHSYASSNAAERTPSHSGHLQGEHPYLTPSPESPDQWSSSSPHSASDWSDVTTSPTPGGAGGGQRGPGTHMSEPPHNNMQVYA
Chain of Torsin-1A-interacting protein 2 (Homo sapiens) (Q8NFQ8 whole entry, looked up): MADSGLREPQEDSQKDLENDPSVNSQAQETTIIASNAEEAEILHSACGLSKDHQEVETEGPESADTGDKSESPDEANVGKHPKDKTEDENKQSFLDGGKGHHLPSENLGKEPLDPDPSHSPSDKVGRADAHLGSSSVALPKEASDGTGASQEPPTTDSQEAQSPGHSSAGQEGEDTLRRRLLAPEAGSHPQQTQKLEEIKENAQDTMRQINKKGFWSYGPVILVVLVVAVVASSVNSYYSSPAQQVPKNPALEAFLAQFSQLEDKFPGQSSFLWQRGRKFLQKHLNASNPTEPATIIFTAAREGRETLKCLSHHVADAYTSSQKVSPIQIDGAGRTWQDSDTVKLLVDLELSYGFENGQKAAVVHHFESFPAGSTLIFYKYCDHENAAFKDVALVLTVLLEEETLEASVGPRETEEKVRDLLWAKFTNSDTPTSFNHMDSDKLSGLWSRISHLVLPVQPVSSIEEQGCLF

With `CCCC[C@@H](O)C1=C(COc2ccccc2)Cn2c(=O)n(-c3ccccc3)c(=O)n2[C@H]1CO`, the composite z-score in experiment [1] was -0.353; in experiment [2] it was -0.0302; in experiment [3], -0.118; in [4], 0.0467; in [5], -0.239; in [6], -0.21. In addition, the composite z-score was -0.851 in [7]; -0.512 in experiment [9]; 0.0274 in experiment [10]; 0.0063 in experiment [11]; 0.94 in experiment [15]; -0.285 in [17]. For the same compound, the composite z-score in experiment [18] was -0.376; in experiment [19] it was -0.88; in experiment [20] it was -0.229. The z-score is -1.83 (inactive) in experiment [8]; -2.31 (inactive) in experiment [12]; -1.82 (inactive) in experiment [13]; -1.17 (inactive) in experiment [14]; 1.87 (inactive) in experiment [16].

As to `COc1ccc(C(=O)Nc2ccc3c(c2)[C@]2(O[C@@H](CCO)[C@H]([Si](C)(C)c4ccc(OC)cc4)[C@H]2C)C(=O)N3Cc2ccccc2)cc1`, the composite z-score is 0.0295 in [1]; 0.203 in experiment [2]; -0.155 in experiment [3]; -0.0615 in [4]; 0.0879 in [5]; 0.725 in experiment [6]. Besides, the composite z-score is 0.913 in experiment [7]; -0.0897 in [9]; -0.0237 in experiment [10]; 1.3 in experiment [11]; 0.468 in experiment [15]; -0.175 in experiment [17]. In addition, the composite z-score in experiment [18] is 0.78; in experiment [19], 0.163; in experiment [20], -0.107. Moreover, the z-score in experiment [8] was -3.63 (inactive); in experiment [12] it was 0.122 (inactive); in experiment [13], -3.28 (inactive); in experiment [14] it was 3.8 (inactive); in experiment [16], 1.11 (inactive).

In the case of `COCCOC(=O)N1C(=O)[C@@]2(c3cc(C#CC4(O)CCCCCC4)ccc31)[C@H](C(=O)N1CCN(c3ncccn3)CC1)[C@H]1C(=O)O[C@H](c3ccccc3)[C@H](c3ccccc3)N1[C@@H]2c1ccc(O)cc1`, the composite z-score was -0.238 in experiment [1]; 0.413 in experiment [2]; 0.0228 in [3]; 0.806 in experiment [4]; 0.372 in [5]; 0.438 in experiment [6]. Moreover, the composite z-score in experiment [7] was 1.22; in experiment [9], -0.123; in [10] it was -0.0618; in experiment [11], 1.47; in [15], 2.54; in experiment [17] it was -0.172. Further, the composite z-score was 0.287 in experiment [18], 0.546 in [19] and -0.158 in [20]. Also, the z-score was -0.617 (inactive) in experiment [8]; 1.79 (inactive) in experiment [12]; -0.885 (inactive) in [13]; 2.83 (inactive) in experiment [14]; 1.31 (inactive) in [16].

In the case of `CN(C)C(=O)[C@@]1(CCC(=O)OC(C)(C)C)N=C(c2ccc(OCCCO)cc2)O[C@H]1c1ccccc1N=[N+]=[N-]`, the composite z-score turned out to be 0.294 in [1]; 1.45 in experiment [2]; 0.0168 in [3]; 0.739 in experiment [4]; 1.2 in experiment [5]; 1.96 in experiment [6]. Besides, the composite z-score in experiment [7] stood at 1.52; in experiment [9] it was 1.79; in experiment [10], 0.245; in experiment [11], 1.54; in experiment [15] it was 3.82; in [17], 0.126. Besides, the composite z-score in experiment [18] stood at 1.09; in experiment [19] it was 1.09; in [20] it was 0.101. In addition, the z-score was 0.768 (inactive) in experiment [8]; 0.82 (inactive) in experiment [12]; 0.217 (inactive) in experiment [13]; 0.701 (inactive) in experiment [14]; -0.0123 (inactive) in [16].

With `C=C(COC)/C(=C/C[C@@H](OC(=O)c1ccncc1)c1cccc(OCCO)c1)c1cc(C(=O)OC)ccc1OC`, the composite z-score in experiment [1] was -0.278; in [2], 0.525; in experiment [3], -0.0428; in experiment [4], 1.06; in [5], 0.426; in [6], -0.142. Further, the composite z-score in experiment [7] was 1.38; in experiment [9] it was -0.0671; in experiment [10], -0.156; in [11], 1.56; in experiment [15], 0.512; in experiment [17] it was -0.205. In addition, the composite z-score in experiment [18] was 1.32; in [19], 0.841; in experiment [20], -0.0022. For the same compound, the z-score in [8] is -3.79 (inactive); in experiment [12] it was -25.3 (active); in experiment [13] it was -20.2 (active); in experiment [14] it was -4.36 (inactive); in experiment [16] it was 0.625 (inactive).
